The text below walks through data of PubChem BioAssay (EPA / NIEHS).

Where “and” joins values, the source holds several entries; their conditions need not be identical. Identical values can stand only once. Where a structure was tested more than once in an assay, its records may differ in their call. Calls of active or inactive are those of the source. How the source made its calls: active means hit-call score of the fitted dose curve at least 0.9, where 1 is the maximum; inactive means score below 0.9.

Read-out in test [1]: Interleukin-8 (IL8), CXCL8 (gene 3576)
The test can be described thus: BSK_IMphg_IL8: BioMAP Diversity Plus: IMphg Assay for Interleukin-8 (IL8) Biomarker Activity (AID 2284277). To be noted: primary human endothelial cells with macrophages. A digest of the protocol:
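IL-8 levels were measured by ELISA 24 h after dosing in primary human venular endothelial cell–macrophage cultures, referenced to DMSO; parallel SRB staining monitored overt cytotoxicity.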

Read-out in test [2]: Intercellular Adhesion Molecule 1 (ICAM1), ICAM1 (gene 3383)
The test can be described thus: BSK_BE3C_ICAM1: BioMAP Diversity Plus: BE3C Assay for Intercellular Adhesion Molecule 1 (ICAM1) Biomarker Activity (AID 2284278).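 On outcome: cell-surface ICAM-1 protein level quantified by ELISA.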 The settings on record: primary human bronchial epithelial cells. In short, it runs like this: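 ICAM-1 quantified by ELISA and fitted against DMSO baseline, 24 h post-dosing in BE3C cultures of primary human lung bronchial epithelial cells. Cytotoxicity checked in parallel cultures by total protein SRB staining.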

Read-out in test [3]: Interferon-inducible T-cell alpha chemoattractant (ITAC), CXCL11 (gene 6373)
The test can be described thus: BSK_BE3C_ITAC: BioMAP Diversity Plus: BE3C Assay for Interferon-inducible T-cell alpha chemoattractant (ITAC) Biomarker Activity (AID 2284279). To be noted: primary human bronchial epithelial cells. Here is the method:
(§1) BSK_BE3C is a cell-based, multiplexed-readout assay that uses bronchial epithelial cell, a human lung primary cell, with measurements taken at 24 hours after chemical dosing in a 96-well plate.BSK_BE3C_ITAC is an assay component measured in the BSK_BE3C assay. It measures I-TAC antibody related to regulation of gene expression using ELISA technology.Data from the assay component BSK_BE3C_ITAC was analyzed at the endpoint, BSK_BE3C_ITAC, in the positive analysis fitting direction relative to DMSO as the negative control and baseline of activity. Using a type of binding reporter, gain or loss-of-signal activity can be used to understand protein changes. […]
(§2) The levels of cell surface (or secreted, indicated by the prefix "s") biomarker endpoints were measured by ELISA. Overt cytotoxicity to cells in confluent adherent cultures (all systems other than the BT system) was assessed by measuring total protein levels using sulforhodamine B (SRB) staining in parallel cultures at the time of biomarker measurements, indicated as SRB endpoints. For proliferation assays for adherent cell types, individual cell types are cultured at sub-confluence and relative cell numbers quantified by SRB staining at time points optimized for each system (48 h: 3C and CASM3C systems; 72 h: BT and HDF3CGF systems; 96 h: SAg system). […] Plates were read after 6 h.

Read-out in test [4]: Interleukin-8 (IL8), CXCL8 (gene 3576)
The test can be described thus: BSK_BE3C_IL8: BioMAP Diversity Plus: BE3C Assay for Interleukin-8 (IL8) Biomarker Activity (AID 2284280). To be noted: primary human bronchial epithelial cells. A digest of the protocol: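 Measured at 24 h after treatment, IL-8 from human primary bronchial epithelial cells is determined by ELISA, and the response is modelled as increasing relative to DMSO negative control.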

Read-out in test [5]: Epidermal growth factor receptor (EGFR), EGFR (gene 1956)
The test can be described thus: BSK_BE3C_EGFR: BioMAP Diversity Plus: BE3C Assay for Epidermal growth factor receptor (EGFR) Biomarker Activity (AID 2284281). The settings on record: primary human bronchial epithelial cells. As to the method:
BSK_BE3C is a cell-based, multiplexed-readout assay that uses bronchial epithelial cell, a human lung primary cell, with measurements taken at 24 hours after chemical dosing in a 96-well plate.BSK_BE3C_EGFR is an assay component measured in the BSK_BE3C assay. It measures EGFR antibody related to regulation of gene expression using ELISA technology.Data from the assay component BSK_BE3C_EGFR was analyzed at the endpoint, BSK_BE3C_EGFR, in the positive analysis fitting direction relative to DMSO as the negative control and baseline of activity. Using a type of binding reporter, gain or loss-of-signal activity can be used to understand protein changes. To generalize the intended target to other relatable targets, this assay endpoint is annotated to the 'kinase' intended target family, where the subfamily is 'receptor tyrosine kinase'.
as §2, with “system). SRB was performed by staining cells with 0.1% SRB after fixation with 10% TCA and reading wells at 560 nm.Viability and proliferation of PBMC (T cells) was quantified by Alamar Blue reduction for the SAg and BT systems. […] Then, Alamar Blue (20 uL/well) (Invitrogen, Cat DAL1100) was added for 6 h, and the plates were read with a fluorescence microplate reader at 546/580 nm (excitation/emission).” for “system).”

Read-out in test [6]: KRT18 (gene 3875)
The test can be described thus: BSK_BE3C_Keratin818: BioMAP Diversity Plus: BE3C Assay for Keratin 818 Biomarker Activity (AID 2284282). To be noted: primary human bronchial epithelial cells. As to the method:
as §1, with “plate.BSK_BE3C_Keratin818” for “plate.BSK_BE3C_ITAC”, “Keratin 8/18” for “I-TAC”, “BSK_BE3C_Keratin818” for “BSK_BE3C_ITAC”, “BSK_BE3C_Keratin818,” for “BSK_BE3C_ITAC,”
as §2

Read-out in test [7]: Matrix Metallopeptidase 9 (MMP9), MMP9 (gene 4318)
The test can be described thus: BSK_BE3C_MMP9: BioMAP Diversity Plus: BE3C Assay for Matrix Metallopeptidase 9 (MMP9) Biomarker Activity (AID 2284283). The settings on record: primary human bronchial epithelial cells. In short, it runs like this:
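Human primary bronchial epithelial cells in the BE3C system were dosed with compound for 24 h. MMP-9 was measured by ELISA, and the positive-direction response was fitted relative to DMSO as baseline. Parallel SRB staining gauged cytotoxicity.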

Read-out in test [8]: Plasminogen activator inhibitor-1 (PAI1), SERPINE1 (gene 5054)
The test can be described thus: BSK_CASM3C_PAI1: BioMAP Diversity Plus: CASM3C Assay for Plasminogen activator inhibitor-1 (PAI1) Biomarker Activity (AID 2284284).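 Further: PAI-1 protein level measured by ELISA 24 h after dosing.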 The settings on record: primary human coronary artery smooth muscle cells.

Read-out in test [9]: Monocyte Chemoattractant Protein-1 (MCP1), CCL2 (gene 6347)
The test can be described thus: BSK_hDFCGF_MCP1: BioMAP Diversity Plus: hDFCGF Assay for Monocyte Chemoattractant Protein-1 (MCP1) Biomarker Activity (AID 2284285). The settings on record: primary human foreskin fibroblasts. In short, it runs like this: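 MCP-1 ELISA readout was taken 24 hours after dosing primary human dermal fibroblasts in the hDFCGF system, with DMSO as baseline. Parallel sulforhodamine B staining of total protein tracked overt cytotoxicity.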

Read-out in test [10]: Vascular cell adhesion molecule 1 (VCAM1), VCAM1 (gene 7412)
The test can be described thus: BSK_IMphg_VCAM1: BioMAP Diversity Plus: IMphg Assay for Vascular cell adhesion molecule 1 (VCAM1) Biomarker Activity (AID 2284286). To be noted: primary human endothelial cells with macrophages. A digest of the protocol: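 ELISA read-out of VCAM-1 on venular endothelial cell/macrophage co-cultures at 24 h post-treatment, with DMSO as baseline and positive-direction fitting. Parallel sulforhodamine B total-protein staining (560 nm) served as the overt cytotoxicity measure.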

On to `O=S(=O)(O)C(F)(F)C(F)(F)C(F)(F)C(F)(F)C(F)(F)C(F)(F)C(F)(F)C(F)(F)F`, for which the result in test [1], in [2], in [4], in test [5], in test [6] and in [8] was inactive. For the same molecule, the result in test [9] and in test [10] was inactive. In addition, the AC50 was 49.3 µM (active) and 53.4 µM (active) in [2]; 40.8 µM (active) [middle of 4 runs] in [3]; 30 µM (active) and 7.03 µM (active) and 2.79 µM (active) in test [4]; 16.5 µM (active) and 11.6 µM (active) and 13.2 µM (active) in [5]; 17.7 µM (active) [middle of 4 runs] in test [7].
Regarding `O=C(O)C(F)(F)C(F)(F)C(F)(F)C(F)(F)C(F)(F)C(F)(F)C(F)(F)F`, in test [1], the AC50 is 20.5 µM (active) and 20.3 µM (active) and 25.2 µM (active). Moreover, the outcome in test [1], in test [2], in [3], in test [4], in test [5] and in test [6] was inactive. The result in test [7], in test [8], in test [9] and in test [10] was inactive.

What is called AC50 is the concentration at which the activity in the assay is half-maximal.
